Laboratory results taken from PubChem BioAssay AID449762 (Southern Research Specialized Biocontainment Screening …, 2010).
Out of some 330,000 compounds screened, about 1,900 (0.58%) were called active. Another 4% or so got no clear call; they are omitted. Only a sample is shown. Entries with a potency or affinity are not part of this list. A number with no mark means an inactive call. Cut-off read from the data, not from the text of the source: inconclusive = inhibition above about 70% without an active follow-up result; inactive = below that.

Assay: M. tuberculosis growth inhibition, HTS (AID 449762);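 note: bacterial growth assessed after seven days of incubation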
Details: M. tuberculosis H37Rv growth inhibition, 7H9 media; at 25 µM; stronger effect = higher value

Which inhibition does the source give for `O=C(c1cc(COc2c(F)cccc2F)on1)N1CCN(C2CCCCC2)CC1` here?
Its inhibition is 10.1%.

For `COc1ccc(-c2onc3ccc(C(=O)/C=C/N(C)C)cc23)cc1`, which inhibition is on record?
The inhibition was 6.78%.

With `O=c1oc2ccccc2c(Nc2ccc(O)cc2)c1[N+](=O)[O-]` as the molecule, how does the inhibition read?
Its inhibition is -6.31%.

For `O=c1oc2ccccc2c(Nc2cccc3ccccc23)c1[N+](=O)[O-]`, which inhibition is on record?
Its inhibition is 20.4%.

Which inhibition does the source give for `CCn1c(SCC(=O)Nc2ccc3c(c2)OCCO3)nnc1C1CC1` here?
The inhibition was -3.26%.

For `CCC(=O)Nc1nc(-c2ccc3c(c2)CC(C)N3S(C)(=O)=O)cs1` (stereo not given), which inhibition is on record?
Its inhibition is 58.2%.

For `CC1Cc2cc(-c3csc(NC(=O)Cc4ccccc4)n3)ccc2N1S(C)(=O)=O` (stereo not given), which inhibition is on record?
Its inhibition is 54.4%.

For `Cc1ccc(CCNC(=O)C2CCN(S(=O)(=O)c3ccc4c(c3)oc(=O)n4C)CC2)cc1`, which inhibition is on record?
Its inhibition is -5.23%.

For `Cc1ccc(C(=O)CSc2nc(C)cc(C)c2C(N)=O)cc1`, which inhibition is on record?
Its inhibition is 69%.

With `Cc1cc(C)c(C(N)=O)c(SCC(=O)c2cc(C)c(C)cc2C)n1` as the molecule, how does the inhibition read?
The inhibition was 5.89%.

For `CN(C)c1oc(-c2ccc(Cl)cc2)nc1S(=O)(=O)c1ccccc1`, which inhibition is on record?
The inhibition was 3.09%.

With `COc1ccc(CS(=O)(=O)CC(C)(O)c2ccc(Cl)cc2)cc1` (stereo not given) as the molecule, how does the inhibition read?
The inhibition was 8.74%.

Which inhibition does the source give for `Cc1cc(C)n(-c2ccc(C(=O)OCC(=O)Nc3cc(S(C)(=O)=O)ccc3Cl)cc2)n1` here?
Its inhibition is 9.43%.

Which inhibition does the source give for `CC(/C=N\NC(=O)c1cc(C)oc1C)=C\c1ccccc1` here?
The inhibition was 5.28%.

For `Cc1cc(C(=O)N/N=C/C(Cl)=C/c2ccccc2)c(C)o1`, which inhibition is on record?
Its inhibition is 2.89%.

With `COC(=O)c1cc(NC(=O)c2ccc(-c3ccccc3)cc2)ccc1Cl` as the molecule, how does the inhibition read?
The inhibition was -0.43%.

For `O=C(CSc1ncn[nH]1)NCc1ccc(Cl)cc1`, which inhibition is on record?
Its inhibition is 23.7%.

Which inhibition does the source give for `CC(C)c1ccc(C(=O)CSc2ncn[nH]2)cc1` here?
The inhibition was -3.26%.

With `Cc1ccc2c(c1)Oc1ccc([N+](=O)[O-])cc1C(=O)N2` as the molecule, how does the inhibition read?
The inhibition was 3.53%.

With `Cc1ccc2c(c1)Oc1ccc(NC(=O)CCCl)cc1C(=O)N2` as the molecule, how does the inhibition read?
Its inhibition is 11.1%.

Which inhibition does the source give for `Cc1ccc(Cn2c(N)c(S(=O)(=O)c3cccs3)c3nc4ccccc4nc32)cc1` here?
The inhibition was -12%.

For `COc1ccc(C(CNC(=O)COc2ccc(-c3ccccc3)cc2)N2CCOCC2)cc1` (stereo not given), which inhibition is on record?
The inhibition was -6.25%.

For `N/C(=N\[N+](=O)[O-])N1CCN(C(=O)c2ccccc2)CC1`, which inhibition is on record?
The inhibition was -7.03%.

For `Cc1ccc(S(=O)(=O)Nc2ccnc3ccccc23)cc1`, which inhibition is on record?
The inhibition was -5.18%.

For `Cc1ccc(S(=O)(=O)Nc2cccc3ncccc23)cc1`, which inhibition is on record?
Its inhibition is 0.6%.

Which inhibition does the source give for `O=S(=O)(c1ccc(=S)[nH]c1)N1CCCC1` here?
The inhibition was -0.36%.

With `CC(CCc1ccccc1)NC(=O)CCNC(=O)c1ccccc1Cl` (stereo not given) as the molecule, how does the inhibition read?
The inhibition was 0.74%.

With `O=C(CCSCc1ccccc1F)NCc1cccnc1` as the molecule, how does the inhibition read?
Its inhibition is 12.2%.

For `O=C(Nc1nc2c(s1)CCCC2)c1cc(-c2ccncc2)nc2ccccc12`, which inhibition is on record?
The inhibition was -5.59%.

For `O=C(Nc1nc2c(s1)CCCC2)c1cc(-c2ccccc2)nc2ccccc12`, which inhibition is on record?
Its inhibition is 65.5%.

Which inhibition does the source give for `COc1ccc(-c2ccc3oc(-c4ccc(OC)cc4)c(C#CC4(O)CCCCC4)c3c2)cc1` here?
Its inhibition is 61.2%.

For `COc1ccc(-c2oc3ccc(-c4ccc(OC)nc4)cc3c2-c2ccc(OC)cc2)cc1`, which inhibition is on record?
Its inhibition is 3.96%.

Which inhibition does the source give for `CCC(C)(C)NC(=O)C(c1cccs1)N(C(=O)c1ccn[nH]1)c1cccc(OC)c1` (stereo not given) here?
The inhibition was -8.05%.

For `CN1CCN(c2ccc([N+](=O)[O-])c(-n3nc(-c4ccccc4)c4ccccc4c3=O)c2)CC1`, which inhibition is on record?
The inhibition was 38.4%.

Which inhibition does the source give for `Cc1nn(-c2cc(N3CCCC3)ccc2[N+](=O)[O-])c(=O)c2ccccc12` here?
The inhibition was -3.75%.

For `COc1cc(C=O)ccc1OCC(=O)N1CCOCC1`, which inhibition is on record?
The inhibition was -0.06%.

With `CCc1nc2c(c(=O)[nH]1)C(CC)(CC)Cc1ccccc1-2` as the molecule, how does the inhibition read?
Its inhibition is 5.03%.

Which inhibition does the source give for `CCC1(CC)Cc2ccccc2-c2nc(CN3CCOCC3)[nH]c(=O)c21` here?
Its inhibition is 51.6%.

For `O=C(Nc1cccc(S(=O)(=O)N2CCCC2)c1)c1cc(=O)[nH]c2ccccc12`, which inhibition is on record?
The inhibition was -4.61%.

For `Cc1nc2ccc(NC(=O)c3ccccc3)cc2s1`, which inhibition is on record?
Its inhibition is 3.89%.

With `Cc1nc2ccc(Oc3ccccc3)cc2s1` as the molecule, how does the inhibition read?
The inhibition was 7.08%.

Which inhibition does the source give for `Cn1c(=O)n(C)c2cc(NC(=O)c3cc4ccccc4o3)ccc21` here?
The inhibition was 6.91%.

For `COc1ccc(-n2cc(CNCCCn3ccnc3)c(-c3ccccc3Cl)n2)cc1`, which inhibition is on record?
Its inhibition is 13.2%.

Which inhibition does the source give for `COc1ccc(-n2cc(CNCCc3nc(C)cc(C)n3)c(-c3ccccc3Cl)n2)cc1` here?
The inhibition was 68.4%.

With `COc1ccc(OCCN2C(=O)c3ccccc3C2=O)c([N+](=O)[O-])c1` as the molecule, how does the inhibition read?
The inhibition was -4.41%.

For `COc1cc2[nH]c(C(=O)NCCc3ccccc3)cc2c(OC)c1OC`, which inhibition is on record?
Its inhibition is 0.36%.

Which inhibition does the source give for `COC(=O)c1cnn(-c2ccc(C)c(C)c2)c1-n1cccc1` here?
Its inhibition is 3%.

For `Cc1c(Cl)ccc2c1NC(=O)[C@]21N[C@@H](CCC(N)=O)[C@H]2C(=O)N(c3ccc(F)cc3)C(=O)[C@H]21`, which inhibition is on record?
The inhibition was -5.78%.

For `Cc1c(Cl)ccc2c1NC(=O)C21NC(CCC(N)=O)[C@H]2C(=O)N(c3ccc(Cl)cc3)C(=O)[C@H]21` (stereo not given in full), which inhibition is on record?
The inhibition was -9%.

Which inhibition does the source give for `CC(=O)N(C)c1ccc(OCC(O)Cn2c(C)nc3ccccc32)cc1` (stereo not given) here?
The inhibition was 0.96%.

Which inhibition does the source give for `CCC(c1nnc(SCC(=O)Nc2cc(S(C)(=O)=O)ccc2Cl)n1Cc1ccccc1)N(C)C` (stereo not given) here?
Its inhibition is -14.3%.

For `C=CCSc1n[nH]c(-c2ccc(OCCC)cc2)n1`, which inhibition is on record?
Its inhibition is 56.7%.

Which inhibition does the source give for `C=CCSc1n[nH]c(-c2ccc(OC)cc2)n1` here?
Its inhibition is -6.49%.

With `Cc1ccc(NC(=O)c2ccc(OC(=O)COc3ccc(Cl)c(C)c3)cc2)cc1` as the molecule, how does the inhibition read?
The inhibition was -2.96%.

Which inhibition does the source give for `COc1ccc(Cc2[nH]n3c(=O)c(Cl)c(C)nc3c2-c2ccccc2)cc1` here?
Its inhibition is 35.3%.

With `O=C(Cn1nc(CNc2ccc(Cl)cc2)[n+]2c1CCCCC2)c1ccccc1` as the molecule, how does the inhibition read?
Its inhibition is 0.81%.

Which inhibition does the source give for `O=C(Cn1nc(CNc2ccc(Br)cc2)[n+]2c1CCCCC2)c1ccc([N+](=O)[O-])cc1` here?
The inhibition was 64.9%.

With `CCCCN1C(=O)C(=O)N(c2ccccc2)C1=S` as the molecule, how does the inhibition read?
Its inhibition is 5.31%.

Which inhibition does the source give for `COC(=O)CN(C(=S)Nc1ccc(F)cc1)C1CC(=O)N(c2ccccc2)C1=O` (stereo not given) here?
The inhibition was 5.39%.

With `O=C(O)/C(=C\c1ccc2ccccc2c1)c1cccc2ccccc12` as the molecule, how does the inhibition read?
The inhibition was 2.24%.

With `CN1C(=O)/C(=C/c2ccccc2Cl)Sc2ccc(C(=O)N3CCCC3)cc21` as the molecule, how does the inhibition read?
Its inhibition is 69.8%.

With `COc1ccc(/C=C2\Sc3ccc(C(=O)N4CCCC4)cc3N(C)C2=O)cc1OC` as the molecule, how does the inhibition read?
The inhibition was 7.11%.

For `Cn1ncc([N+](=O)[O-])c1C(=O)Nc1ccc(-c2nc3ccccc3o2)cc1`, which inhibition is on record?
Its inhibition is 1.46%.

Which inhibition does the source give for `COc1ccc(/C=C/C(=O)NCCOc2ccc(C)cc2)cc1` here?
Its inhibition is -2.38%.

With `NC(=O)CC(NC(=O)c1ccccc1)c1ccc(NC2CCCC2)c([N+](=O)[O-])c1` (stereo not given) as the molecule, how does the inhibition read?
Its inhibition is 0.75%.

Which inhibition does the source give for `CN(C)CCCn1c2c(c(SCC(=O)Nc3cccc4ccccc34)nc1=O)CCC2` here?
Its inhibition is 0.83%.

For `c1ccc(C[C@H]2CNCCN2CCc2cccc3ccccc23)cc1`, which inhibition is on record?
Its inhibition is 53.6%.

With `Fc1cccc(CCN2CCNC[C@@H]2Cc2ccccc2)c1` as the molecule, how does the inhibition read?
Its inhibition is -4.28%.

Which inhibition does the source give for `CCOC(=O)N1CCC(NC(=O)C2CCN(S(=O)(=O)c3cnc[nH]3)CC2)CC1` here?
The inhibition was -6.34%.

For `Cc1ccc(S(=O)(=O)N2CCN(C(=O)Cn3c(=O)oc4ccccc43)CC2)c(C)c1`, which inhibition is on record?
The inhibition was 3.86%.

For `CC(C)N(C(=O)[C@H]1CC(CC(=O)NCc2ccco2)C(=O)N2CCc3c([nH]c4ccccc34)[C@]12C)C(C)C` (stereo not given in full), which inhibition is on record?
Its inhibition is 2.78%.

For `O=S(=O)(c1ccc(F)cc1)n1ccc2cccnc21`, which inhibition is on record?
Its inhibition is 4.44%.

For `Nc1ccc(-c2nc3ccccc3o2)cc1`, which inhibition is on record?
Its inhibition is 49%.

Which inhibition does the source give for `Cc1nc2ccc(-c3nc4ccccc4o3)cc2[nH]1` here?
Its inhibition is 8.75%.

For `COc1ccc(/C=N/NC(=O)c2cc3c(ccc4ccccc43)o2)cc1OC`, which inhibition is on record?
The inhibition was 11.8%.

For `Cc1ccc2nc(N3C(=O)C(O)=C(C(=O)c4cc5ccccc5o4)C3c3cccs3)sc2c1` (stereo not given), which inhibition is on record?
Its inhibition is -1.99%.

Which inhibition does the source give for `Cc1ccc2nc(N3C(=O)C(O)=C(C(=O)c4ccco4)C3c3cccs3)sc2c1` (stereo not given) here?
The inhibition was -7.92%.

With `COc1ccc(CNC(=O)c2cccc(NC3=NC4CS(=O)(=O)CC4S3)c2)cc1` (stereo not given) as the molecule, how does the inhibition read?
The inhibition was -9.1%.

For `CCN1/C(=C/C=C/C=C/C=C/c2sc3ccccc3[n+]2CC)Sc2ccccc21`, which inhibition is on record?
Its inhibition is 5.11%.

Which inhibition does the source give for `CC[n+]1ccccc1/C=C1\Sc2ccc(C)cc2N1C` here?
Its inhibition is 6.67%.

Which inhibition does the source give for `Cc1cc(C)n(-c2ccc(Cl)c(C(=O)OCC(=O)N3CCCCC3C)n2)n1` (stereo not given) here?
The inhibition was -1.17%.

For `C/C(=N\NC(=O)c1nnn(-c2nonc2N)c1CN(C)c1ccccc1)c1ccc(O)cc1`, which inhibition is on record?
Its inhibition is -0.5%.

Which inhibition does the source give for `C/C(=N\NC(=O)c1nnn(-c2nonc2N)c1CN(C)c1ccccc1)c1ccccc1O` here?
Its inhibition is 12.9%.

Which inhibition does the source give for `Cc1ccc(C)c(OC(=O)C2CSC3(C)CCC(=O)N23)c1C` (stereo not given) here?
Its inhibition is -8.22%.

Which inhibition does the source give for `Cc1ccc(NS(=O)(=O)c2ccc(Cl)c(C(=O)Nc3ccccc3-c3nc4ccccc4[nH]3)c2)cc1C` here?
The inhibition was 4.41%.

Which inhibition does the source give for `CCC(NC(=O)c1ccccc1NC(=O)c1ccco1)C(=O)NNC(=O)c1ccc(OC)cc1` (stereo not given) here?
The inhibition was -4.34%.

With `O=C(Nc1cc(Cl)cc(Cl)c1)C1C2C=CC3(O2)C1C(=O)N(CCCN1CCOCC1)C3C(=O)NC1CCCCC1` (stereo not given) as the molecule, how does the inhibition read?
Its inhibition is -1.97%.

For `CCOC(=O)Cn1c(Br)nc2c1c(=O)[nH]c(=O)n2C`, which inhibition is on record?
The inhibition was 2.17%.

Which inhibition does the source give for `Cc1[nH]nc2c1C(c1ccc(-c3ccccc3C#N)o1)C(C#N)=C(N)O2` (stereo not given) here?
The inhibition was 16.8%.

Which inhibition does the source give for `Cc1ccc(C2C(C#N)=C(N)Oc3n[nH]c(C)c32)cc1` (stereo not given) here?
The inhibition was 2.2%.
